Assay outcomes (PubChem BioAssay)
Pf apPOL inh = Pf-apPOL DNA polymerase inhibition; 210,000 tested, 0.25% active; Recombinant Pf-apPOL, molecular beacon fluorescence, 1.5 h; AID 1794808; inhibition, % at 10 µM
mHTT-CaM PPI inh = mHTT-calmodulin interaction abrogation. P42858. AlphaScreen His-mHTT/GST-CaM binding, luminescence. inhibition, % at 15 µM. 190,000 tested, 3.6% active. AID 1671202;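 note: 0% = both proteins with DMSO and 100% = one protein alone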
Target sequence (P42858 whole entry, looked up, stated change not applied): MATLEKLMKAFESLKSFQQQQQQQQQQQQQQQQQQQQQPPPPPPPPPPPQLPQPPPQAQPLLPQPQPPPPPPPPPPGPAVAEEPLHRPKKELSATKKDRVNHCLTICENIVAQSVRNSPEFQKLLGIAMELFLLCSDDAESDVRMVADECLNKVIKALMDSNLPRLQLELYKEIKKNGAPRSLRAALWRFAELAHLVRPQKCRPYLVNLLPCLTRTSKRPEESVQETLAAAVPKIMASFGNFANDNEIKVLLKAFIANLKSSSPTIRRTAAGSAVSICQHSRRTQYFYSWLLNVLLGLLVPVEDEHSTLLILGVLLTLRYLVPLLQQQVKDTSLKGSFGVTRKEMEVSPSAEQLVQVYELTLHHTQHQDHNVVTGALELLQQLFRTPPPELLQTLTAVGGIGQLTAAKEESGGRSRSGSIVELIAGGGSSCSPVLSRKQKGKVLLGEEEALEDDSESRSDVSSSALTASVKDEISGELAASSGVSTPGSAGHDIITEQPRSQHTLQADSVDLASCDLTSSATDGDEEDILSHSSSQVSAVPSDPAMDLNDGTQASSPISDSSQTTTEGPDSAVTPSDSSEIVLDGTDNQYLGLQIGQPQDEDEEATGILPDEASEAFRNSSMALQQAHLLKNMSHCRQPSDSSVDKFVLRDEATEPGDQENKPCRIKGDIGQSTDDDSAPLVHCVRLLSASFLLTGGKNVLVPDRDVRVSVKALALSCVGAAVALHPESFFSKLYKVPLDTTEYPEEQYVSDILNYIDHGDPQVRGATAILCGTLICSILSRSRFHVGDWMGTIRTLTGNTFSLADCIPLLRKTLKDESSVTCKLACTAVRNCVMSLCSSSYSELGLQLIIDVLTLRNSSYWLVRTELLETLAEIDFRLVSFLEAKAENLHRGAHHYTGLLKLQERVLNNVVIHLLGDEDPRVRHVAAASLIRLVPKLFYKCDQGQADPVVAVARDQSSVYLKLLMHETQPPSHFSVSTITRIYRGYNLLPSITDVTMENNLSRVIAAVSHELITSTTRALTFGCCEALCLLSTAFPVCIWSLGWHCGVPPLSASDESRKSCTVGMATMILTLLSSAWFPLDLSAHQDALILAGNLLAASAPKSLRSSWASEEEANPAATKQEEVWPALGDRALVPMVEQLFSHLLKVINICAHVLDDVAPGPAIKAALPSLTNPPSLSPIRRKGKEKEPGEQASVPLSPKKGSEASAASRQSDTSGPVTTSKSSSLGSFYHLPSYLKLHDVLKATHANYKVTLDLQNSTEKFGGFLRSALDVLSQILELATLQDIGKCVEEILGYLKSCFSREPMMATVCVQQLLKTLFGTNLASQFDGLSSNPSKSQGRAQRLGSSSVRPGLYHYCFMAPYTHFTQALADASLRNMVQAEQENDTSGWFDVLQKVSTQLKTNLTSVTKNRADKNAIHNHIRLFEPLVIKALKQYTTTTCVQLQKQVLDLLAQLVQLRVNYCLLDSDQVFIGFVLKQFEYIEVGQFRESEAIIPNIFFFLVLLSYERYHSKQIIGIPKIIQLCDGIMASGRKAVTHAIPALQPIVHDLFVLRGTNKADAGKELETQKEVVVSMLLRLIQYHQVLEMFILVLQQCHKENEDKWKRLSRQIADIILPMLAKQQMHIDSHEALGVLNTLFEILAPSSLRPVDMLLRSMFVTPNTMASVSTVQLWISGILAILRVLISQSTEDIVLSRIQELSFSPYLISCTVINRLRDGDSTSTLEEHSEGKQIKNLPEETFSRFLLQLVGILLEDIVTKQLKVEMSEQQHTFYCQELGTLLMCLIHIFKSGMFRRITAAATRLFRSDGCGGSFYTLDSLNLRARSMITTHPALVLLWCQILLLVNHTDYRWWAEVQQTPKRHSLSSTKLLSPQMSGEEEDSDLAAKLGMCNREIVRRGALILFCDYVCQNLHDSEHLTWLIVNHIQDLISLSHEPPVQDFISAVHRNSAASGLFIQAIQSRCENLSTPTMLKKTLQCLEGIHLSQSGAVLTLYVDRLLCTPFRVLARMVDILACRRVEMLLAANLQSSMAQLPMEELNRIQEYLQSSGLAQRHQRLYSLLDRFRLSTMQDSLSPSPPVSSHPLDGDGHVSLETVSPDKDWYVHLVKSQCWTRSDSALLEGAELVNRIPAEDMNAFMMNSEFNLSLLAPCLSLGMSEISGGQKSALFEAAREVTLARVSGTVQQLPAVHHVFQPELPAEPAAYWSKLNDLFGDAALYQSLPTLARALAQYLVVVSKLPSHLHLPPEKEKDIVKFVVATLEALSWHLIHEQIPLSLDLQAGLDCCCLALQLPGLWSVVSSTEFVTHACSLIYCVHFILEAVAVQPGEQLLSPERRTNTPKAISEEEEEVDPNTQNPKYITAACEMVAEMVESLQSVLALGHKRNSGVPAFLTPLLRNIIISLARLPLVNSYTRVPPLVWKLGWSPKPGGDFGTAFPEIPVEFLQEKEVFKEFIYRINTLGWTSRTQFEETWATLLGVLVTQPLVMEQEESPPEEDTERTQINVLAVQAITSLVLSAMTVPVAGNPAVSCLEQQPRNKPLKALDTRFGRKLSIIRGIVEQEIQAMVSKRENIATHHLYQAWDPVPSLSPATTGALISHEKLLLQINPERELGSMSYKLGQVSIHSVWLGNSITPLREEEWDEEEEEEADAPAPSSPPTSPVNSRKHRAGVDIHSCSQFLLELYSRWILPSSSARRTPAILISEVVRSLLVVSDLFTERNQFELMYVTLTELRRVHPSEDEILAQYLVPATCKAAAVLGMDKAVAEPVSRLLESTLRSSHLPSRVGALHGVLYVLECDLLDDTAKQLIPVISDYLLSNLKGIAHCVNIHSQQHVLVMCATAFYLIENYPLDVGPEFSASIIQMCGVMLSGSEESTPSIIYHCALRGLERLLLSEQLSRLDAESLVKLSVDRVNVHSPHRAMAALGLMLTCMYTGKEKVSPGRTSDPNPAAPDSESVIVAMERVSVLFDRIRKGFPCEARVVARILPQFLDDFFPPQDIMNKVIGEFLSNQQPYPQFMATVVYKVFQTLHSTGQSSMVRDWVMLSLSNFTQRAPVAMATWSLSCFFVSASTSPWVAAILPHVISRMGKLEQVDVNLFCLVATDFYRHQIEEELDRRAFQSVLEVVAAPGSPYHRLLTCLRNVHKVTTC
* = called active by the depositor; x = not tested or not shown; ! = not confirmed by another sample. In the library only some 3.5% were active in any assay of this set; here they are far more common. Cut-off read from the data, not from the text of the source: active = inhibition above about 50%; inactive = the rest.

SMILES	Pf apPOL inh	mHTT-CaM PPI inh
COc1cc(O)c(C(CCN2CCCC(C)C2)c2cc(OC)c(OC)c(OC)c2)c(OC)c1 (centres undefined)	-6.4	8.6
CCCn1cnnc1C1CCCN(Cc2ccc3cc[nH]c3c2)C1 (centres undefined)	-1.6	10.8
Cc1ccc(C)c(N2CCN(C(=O)c3ccc4c(c3)N(C)C(=O)C3CCCCN43)CC2)c1 (centres undefined)	-1.4	93.6*
O=C(NCc1n[nH]c(=O)c2ccccc12)c1ccno1	-6.0	-7.2
COc1ccccc1NC(=O)N1CCc2c(c3cc(F)ccc3n2C)C1	-3.8	81.5*
CCC1CCCCN1C(=O)c1nn2c(c1Cl)NC(c1ccccc1)CC2C(F)(F)F (centres undefined)	-5.5	87.0*
CCOc1ccc(Cn2c(-c3nonc3NC(C)=O)nc3ccccc32)cc1OCC	1.8	2.0
Cc1nc2cc(N)ccc2s1	7.7	-0.5
COc1ccc(OC)c(C2C3=C(CC(C)(C)CC3=O)NC3=C2C(=O)c2ccccc23)c1 (centres undefined)	-4.7	41.0
CC(C)[C@@H](COc1ccccc1)N1CCN(Cc2ccccc2)CCC1=O	-5.8	-1.4
CCOCCCNC(=O)C1CC(=O)N(CCc2ccc(OC)c(OC)c2)C1 (centres undefined)	-5.9	-0.2
COc1cccc(C2C3CC(C(C)(C)C)CC=C3C(C#N)=C(N)C2(C#N)C#N)c1O (centres undefined)	-1.4	40.0
CC1=C(C#N)C(=O)NC(=O)/C1=C\c1ccc(-c2ccc(Cl)cc2Cl)o1	-3.7	71.0*!
COCCn1c(-c2ccccc2)cnc1SCC(=O)Nc1ccccc1	-15.3	0.2
CC(C)(C)N=C1Nc2ccccc2NC12CCCN(C(=O)Cc1cccs1)C2 (centres undefined)	-0.4	64.5*
Cc1ccccc1Cn1c(=N)n(CC(O)c2ccc(Cl)c(Cl)c2)c2ccccc21 (centres undefined)	0.5	100.2*
O=C(c1ccc(-c2ccccc2)cc1)N1CCN(C(=O)c2cccnc2)CC1	-8.2	8.9
O=S(=O)(Nc1ccccc1)c1ccc2[nH]c3c(c2c1)CCCCC3	-6.1	99.7*
Cc1ccccc1Cc1c(C)nc2c(C(=O)NCCc3ccccc3)cnn2c1C	-4.8	51.0*
Cc1ccnc(Nc2nc(C)c(C(=O)N3CCC(C)CC3)s2)c1	-3.8	15.1
O=c1ccc(S(=O)(=O)N2CCOCC2)cn1Cc1cccc(Cl)c1	-1.1	-10.1
CCCN1CCN(C(=O)C2CCCN(c3ncccc3-c3noc(C4CCC4)n3)C2)CC1 (centres undefined)	-6.5	4.5
O=c1c(-c2ccccc2)coc2c3c(ccc12)OCN(C1CCS(=O)(=O)C1)C3 (centres undefined)	-4.8	-1.1
COc1ccccc1N(CC(N)=O)S(=O)(=O)c1ccccc1	-4.9	-5.5
COc1cc(/C=C2\Sc3ccccc3C2=O)cc(Br)c1O	-2.1	59.0*
SMILES	Pf apPOL inh	mHTT-CaM PPI inh
COc1ccc(NCc2ccc(C)s2)cc1OC	6.5	70.9*
C=CCN1C(=O)C2(Nc3ccccc3C(=O)N2c2ccc(Cl)cc2)c2ccccc21 (centres undefined)	12.6	7.0
O=C(Nc1cccc2c1C(=O)c1ccccc1C2=O)c1ccc(Cl)s1	0.8	0.0
Nc1c(Oc2ccccc2)c(Oc2ccccc2)c(N)c2c1C(=O)c1ccccc1C2=O	-2.7	97.0*
N#Cc1c(SCC(=O)c2ccc(Cl)s2)sc2c(O)cc(=O)[nH]c12	x	62.7*
c1ccc(Nc2nc(N3CCCC3)nc(N3CCNCC3)n2)cc1	-10.7	10.2
O=C(c1ccnc(-c2cccs2)c1)N1CCCCCC1	-8.0	-3.7
CN(CCCNC(=O)C1CCCN(c2ccc(N3CCOCC3)nn2)C1)c1ccccc1 (centres undefined)	-4.6	54.7*
O=C(NCC1CCCO1)c1cc2n(n1)CCCN(Cc1ccc(F)cc1)C2=O (centres undefined)	25.3	0.2
CC1(C)CC(=O)C2=C(C1)Nc1nc(-c3ccccc3)nn1C2c1ccccc1 (centres undefined)	-2.0	43.0
O=C(c1cccc(CN2C(=O)C3CCCN3C(=O)c3ccccc32)c1)N1CCOCC1 (centres undefined)	-6.8	2.2
COc1ccccc1-c1c(Cc2ccccc2)[nH]n2c(=O)cc(-c3ccccc3)nc12	1.8	67.3*
Cc1cccc(C2=NN(c3ccc(Br)cc3)[C@@H](C(=O)N3CCOC3=O)[C@@H]2c2ccc([N+](=O)[O-])cc2)c1	-10.4	50.4*
COc1ccc(-n2c(CCC(=O)O)ccc2-c2cccs2)c(OC)c1	7.9	55.0*
O=C1[C@H](Cc2ccccc2)NCCCC[C@@H](c2ccc(Cl)cc2)N1Cc1ccc(Cl)cc1	-5.9	99.9*
COc1ccc(-c2ccccc2)cc1NCc1ccc2c(c1)OCO2	-2.1	56.9*
O=[N+]([O-])c1ccc(N=Cc2cc(Br)cc(Br)c2O)c(O)c1	x	37.7
Cc1ccccc1-c1nc(C2CCN(C(=O)Cc3ccc(Br)cc3)CC2)no1	-1.0	0.4
CC(=O)CC1c2cc(F)ccc2C=C(c2ccsc2)N1c1ccc(C#CC2(O)CCCCC2)cc1 (centres undefined)	-7.9	-11.8
COc1ccc(N2COc3ccc4c(c3C2)OC(=Cc2cc(OC)c(OC)c(OC)c2)C4=O)cc1	-5.2	32.3
CC(=O)NC(c1ccc(Cl)cc1)c1cc(Cl)c2cccnc2c1O (centres undefined)	7.6	74.0*
CCc1c(C)c(C#N)c2nc3ccccc3n2c1NCCOC	-0.3	-3.0
O=C(C1CCCN(c2cnn(Cc3ccccc3)c(=O)c2)C1)N1CCCCCC1 (centres undefined)	-0.8	10.4
COc1cc2c(cc1OC)C(c1cccc(Cl)c1Cl)CC(=O)N2 (centres undefined)	-4.8	9.0
CCCN1CCN(c2ncc3c(n2)CCN(Cc2cccc(C)c2)C3)CC1	-6.8	13.3
SMILES	Pf apPOL inh	mHTT-CaM PPI inh
CCN1C(=O)Cc2cc(C(=O)N3CCC(C)CC3)ccc21	-3.4	5.9
CCC1CN(C(=O)Nc2ccc3c(c2)OCCO3)c2ccccc2O1 (centres undefined)	-4.4	-3.3
CC1(C)CC(=O)C2=C(C1)Nc1nc(-c3ccccc3)nn1C2c1ccc(Br)cc1 (centres undefined)	-3.2	35.2
COc1cccc(CN2CCc3c(cc(C(=O)N(C)C)n3C)C2)c1	-3.2	10.1
Cc1ccccc1NC(=O)Cc1nc(-c2ccccc2)n[nH]1	-3.2	3.6
CC(C)c1ccc(C2C3=C(CC(C)(C)CC3=O)NC3=C2C(=O)c2ccccc23)cc1 (centres undefined)	-5.0	65.0*
Cc1occc1C(=O)N1CCN(c2ccccn2)CC1	-10.2	-4.3
COc1cc(C(=O)Nc2c3c(nn2-c2cccc(Cl)c2)CSC3)cc(OC)c1OC	-8.6	3.0
CCOCCCNS(=O)(=O)c1cc(Br)cc2c1N(C(C)=O)CC2	-2.9	6.0
COc1ccc(-c2ccc(N3C(c4ccsc4)=Cc4ccc(F)cc4C3c3c[nH]c4ccccc34)cc2)cc1 (centres undefined)	-4.2	82.4*
COc1ccc(-c2c3c(=O)n(C)c(=O)n(C)c3cn2-c2ccccc2)cc1	42.6	5.0
O=C(COc1nsnc1N1CCOCC1)Nc1ccc(Br)cc1	-5.7	5.0
CCC(CC)C(=O)N1CCc2c(c(C(=O)NCc3cccc(C)c3)nn2C)C1	-2.3	20.9
CCCOc1ccc(CN2CCCC2c2cc(C)on2)cc1 (centres undefined)	3.0	-11.4
COc1ccccc1NC(=O)c1cccc2c1C(=O)c1ccccc1-2	-1.8	21.1
